Bioassay records (PubChem BioAssay)
The list is not random: actives were taken first. Their share in the collection is about 4.1%.
DAX1 inh-1: inhibitors of human orphan nuclear receptor DAX1 (NR0B1); P51843; HEK293 Gal4-DAX1 luciferase reporter, luminescence; inhibition, % at 6.75 µM; actives 0.99% (n = 340,000); AID 504766;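 active = inhibition above the mean over all tested compounds plus 3 SD, cut at about 4.2% in these data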;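 also: inhibition shows as a rise in luminescence from relieved DAX1 repression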
Target sequence (P51843 207-470 limits assumed): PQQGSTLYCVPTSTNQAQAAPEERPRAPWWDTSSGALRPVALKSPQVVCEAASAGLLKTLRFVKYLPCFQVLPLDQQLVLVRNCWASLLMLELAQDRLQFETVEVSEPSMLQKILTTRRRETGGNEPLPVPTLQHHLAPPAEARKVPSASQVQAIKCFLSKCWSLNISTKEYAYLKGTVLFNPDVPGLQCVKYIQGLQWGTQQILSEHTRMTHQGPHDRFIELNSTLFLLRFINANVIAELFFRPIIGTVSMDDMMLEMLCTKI
hcDAF-12 act: activates DAF-12 receptor from parasite H. contortus | activation, % at 6.8 µM | actives 1.4% (n = 370,000) | HEK293 hcDAF-12 lit1-tk-luc reporter, luminescence; 0% DMSO, 100% Δ7-dafachronic acid;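 active = activation above the mean of all tested compounds plus 3 SD, cut at about 5.5% in these data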
DAX1 inh-2: DAX1 (NR0B1) inhibition, primary screen; AID 652010; HEK293T StAR-luciferase reporter, SF-1/DAX-1 repression relief; inhibition, % at 6.8 µM; actives 1.1% (n = 370,000);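 active = inhibition above the mean over all tested compounds plus 3 SD, cut at about 3.6% in these data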;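 also: higher inhibition means more luminescence from relief of DAX-1 repression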
ssDAF12 agonist: activators of S. stercoralis DAF-12 nuclear receptor; HEK293 ssDAF-12/GRIP1 lit1-tk-luc reporter, luminescence; % of 3 µM dafachronic acid response; activation, % at 6.8 µM; actives 1% (n = 370,000);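 active = activation above the mean over all tested compounds plus 3 SD, cut at about 0.9% in these data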
hgDAF12 agonist: agonists of H. glycines DAF-12 nuclear receptor. actives 1.8% (n = 370,000). AID 687014. HEK293 GAL4-hgDAF12 UAS-luciferase reporter, agonist luminescence; normalized to butyrate control. activation, % at 6.8 µM;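 active = activation above a cutoff set at the mean of all screened compounds plus 3 SD, cut at about 10% in these data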
DAX1 conf: confirmation of human DAX1 (NR0B1) inhibitors; HEK293T StAR-promoter luciferase reporter, SF-1/DAX-1 repression; AID 652134; actives 87% (n = 2,400); inhibition, % at 6.8 µM; shares compounds with DAX1 inh-2;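 active = inhibition above the average of every tested compound plus 3 SD, cut at about 3.8% in these data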;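 also: active compounds raise luminescence by relieving repression of the StAR reporter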
SF1 mutant ctr: nonselective inhibitor or artifact in SF-1 mutant DAX1 counter-screen | shares compounds with DAX1 inh-2 | HEK293 StAR-luciferase, SF-1 AF2 mutant, luminescence | inhibition, % at 6.8 µM | actives 78% (n = 2,400) | AID 652136;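 active = inhibition above the mean of all tested compounds plus 3 SD, cut at about 3% in these data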
Hits are given with their value; n = inactive; x = not tested or not shown.

SMILES | DAX1 inh-1 | hcDAF-12 act | DAX1 inh-2 | ssDAF12 agonist | hgDAF12 agonist | DAX1 conf | SF1 mutant ctr
C(=NNc1ccc2ccccc2n1)c1ccccn1 | x | 5.9 | 4.8 | n | 11.4 | n | n
COc1ccccc1-c1cc(=O)c2c(O)ccc([N+](=O)[O-])c2o1 | n | n | n | n | n | x | x
COc1cc(CC(=O)Nc2ccc3nc(SC)sc3c2)cc(OC)c1OC | n | n | n | n | n | x | x
O=C(COC(=O)/C=C/c1cc(Br)ccc1F)NC1CC1 | n | n | n | n | n | x | x
COC(=O)c1sccc1NC(=O)Nc1ccc(C)cc1 | n | 5.9 | 8.5 | 1.4 | 13 | 4.6 | n
CC1CCC(NC(=O)c2cc(Cl)nc3ccccc23)CC1 (stereo unspecified) | n | n | 4.6 | n | n | 6.0 | 4.3
CN(C)CCCNC(=O)c1c(N)[nH]c(C(=O)c2ccc(Br)cc2)c1-c1ccc(Br)cc1 | x | n | n | n | n | x | x
Cc1cc(Cl)ccc1OCc1cn2cccnc2n1 | n | n | 8.0 | n | 11 | 8.3 | 4.0
COC(=O)C1CN(Cc2cn(CCC3OCCO3)nn2)CCS(=O)(=O)N1Cc1ccc(Cl)cc1 (stereo unspecified) | x | n | n | n | n | x | x
O=C1/C(=C\c2ccncc2)CCc2ccccc21 | n | n | n | n | n | x | x
Cc1ccc(-c2nc3cc(C)c(Br)c(C)n3c2Cc2cccc(F)c2)cc1 | x | 6.2 | 5.7 | 1.9 | 13 | 6.2 | 5.3
COC(=O)[C@]12C[C@H](CC(=O)N3CCC(c4ccccc4)CC3)C(=O)N(Cc3ccco3)C1=C[C@H](C(C)(C)C)O[C@@H]2C | x | n | n | n | n | x | x
Cc1ccc(Nc2nc(-c3ccc(C)cc3)c(CC(=O)O)s2)cc1 | n | n | n | n | n | x | x
O=C1c2ccccc2C(=O)N1CCOc1ccccc1Cl | n | n | 8.0 | n | n | 3.8 | 4.3
COC(=O)[C@]12C[C@H](CC(=O)N3CCCC3)C(=O)N(Cc3cccc4ccccc34)C1=C[C@H](C(C)C)O[C@@H]2C1CC1 | x | n | n | n | n | x | x
Cc1cnc(C(=O)N(c2ccccc2)C(c2ccccc2)c2nc3ccccc3[nH]2)cn1 (stereo unspecified) | x | n | 6.0 | n | n | 5.0 | 3.7
O=C(Nc1ccccc1)C(=O)Nc1ccc2c(c1)N(C(=O)C1CC1)CCC2 | n | n | 6.0 | n | 10.8 | 4.1 | n
Cc1ccc(NC(=O)N2CCCCCC2)cc1C | n | n | 5.9 | n | n | 8.1 | 5.4
CCC[C@H]1[C@@H](NC(=O)Nc2ccc3c(c2)OCO3)CC[C@@]23CCCN2C(=O)CCC[C@@H]13 | x | n | x | n | n | x | x
O=C(OCc1cn(Cc2ccccc2C(F)(F)F)nn1)N1CCOCC1 | x | n | n | n | n | x | x
O=C(NCCCN1CCCC1=O)C(=O)Nc1cccc(F)c1 | n | n | 5.9 | n | n | 7.5 | 5.3
O=C(CSc1nnc(NC(=O)c2ccccc2F)s1)NC1CCCC1 | n | n | n | n | n | x | x
Cc1ccc2nc(NC(=O)COC(=O)c3cccnc3)sc2c1 | n | n | 5.6 | n | 12.0 | 4.0 | n
Cc1ccsc1C(=O)OCC(=O)N(C)C1CCCCC1 | n | 5.9 | 10 | n | 12 | 11 | 6.3
CCCn1c(C)cc(C(=O)COC(=O)c2cc(=O)[nH]c3ccccc23)c1C | n | 6.5 | 5.4 | n | 11 | 9.3 | 3.1
SMILES | DAX1 inh-1 | hcDAF-12 act | DAX1 inh-2 | ssDAF12 agonist | hgDAF12 agonist | DAX1 conf | SF1 mutant ctr
COc1ccccc1NS(=O)(=O)c1cc(NC(=O)c2ccccc2C)ccc1N1CCOCC1 | n | n | n | n | n | x | x
Cc1ccc(-n2c(SCc3nc4ccccc4[nH]3)nnc2-c2ccccn2)cc1 | x | n | n | n | n | x | x
CCc1n[nH]c(=S)n1/N=C/c1ccc2c(c1)OCO2 | 4.8 | n | n | n | n | x | x
CCN(CCn1cccn1)C(=O)c1cc(COc2ccccc2SC)on1 | n | n | 4.6 | n | n | 7.1 | 5.4
O=C(NCC1CCCO1)c1cc2ccccc2cc1O (stereo unspecified) | n | n | 5.0 | n | n | 6.1 | 4.3
C=CCc1cc(Cl)ccc1OCCOCCNCCOC | n | n | n | n | n | x | x
CC(C)C(=O)Nc1ccc(-c2nc3cccnc3o2)cc1 | n | 5.9 | 4.5 | n | 13 | 12 | 4.1
